# Results as given in PubChem BioAssay (EPA / NIEHS).
# Calls of active or inactive are those of the source. The calls were made as follows: active = hit-call score of the fitted dose curve at least 0.9, where 1 is the maximum; inactive = score below 0.9.
# Target: Signal transducer and activator of transcription 3 (Homo sapiens) (UniProt P40763)
# Experiment: ATG_STAT3_CIS: Attagene CIS-FACTORIAL HepG2 Assay for human Signal Transducer and Activator of Transcription 3 (STAT3) (AID 2282963)
# Settings: HepG2, Attagene cis-factorial STAT3 reporter transcription; actives raise or lower the signal
# In short: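 Readout is reporter transcript quantified by RT-PCR and capillary electrophoresis, with 6-FAM primer extension and HpaI digestion. Total RNA is taken 24 h after dosing transiently transfected HepG2 carrying cis-regulated reporter units. Bidirectional fit against DMSO.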
# Sequence of Signal transducer and activator of transcription 3 (Homo sapiens) (P40763 whole entry, looked up): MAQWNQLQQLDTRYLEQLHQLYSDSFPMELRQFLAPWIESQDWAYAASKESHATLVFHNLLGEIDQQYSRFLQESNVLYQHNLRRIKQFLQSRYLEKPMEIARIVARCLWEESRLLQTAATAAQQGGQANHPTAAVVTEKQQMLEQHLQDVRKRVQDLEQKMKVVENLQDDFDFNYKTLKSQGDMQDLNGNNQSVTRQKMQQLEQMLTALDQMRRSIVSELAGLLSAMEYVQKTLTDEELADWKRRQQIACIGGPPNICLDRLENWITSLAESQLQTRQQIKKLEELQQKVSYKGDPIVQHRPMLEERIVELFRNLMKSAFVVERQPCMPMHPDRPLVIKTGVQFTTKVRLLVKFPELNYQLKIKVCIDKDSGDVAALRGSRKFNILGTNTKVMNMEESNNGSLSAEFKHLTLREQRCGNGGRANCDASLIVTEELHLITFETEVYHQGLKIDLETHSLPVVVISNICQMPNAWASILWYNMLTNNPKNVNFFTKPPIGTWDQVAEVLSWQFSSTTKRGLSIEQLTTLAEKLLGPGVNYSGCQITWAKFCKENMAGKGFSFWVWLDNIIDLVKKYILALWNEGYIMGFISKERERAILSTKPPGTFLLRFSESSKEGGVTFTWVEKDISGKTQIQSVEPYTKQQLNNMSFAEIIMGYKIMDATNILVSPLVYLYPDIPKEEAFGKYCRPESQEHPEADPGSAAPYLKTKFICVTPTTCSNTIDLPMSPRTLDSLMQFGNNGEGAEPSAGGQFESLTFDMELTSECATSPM
row,Structure (SMILES),outcome
1,Cc1c(C(=O)O)c(O)cc2c1C(=O)c1c(O)c([C@@H]3O[C@H](CO)[C@@H](O)[C@H](O)[C@H]3O)c(O)c(O)c1C2=O,inactive
2,Cc1cc(NC(=O)C(=O)O)cc(C)c1Oc1ccc(O)c2c1CCC2,inactive
3,CCCCCCCCCCO,inactive
4,CCc1c(C(=O)NN2CCCCC2)nn(-c2ccc(Cl)cc2Cl)c1-c1ccc(Br)cc1,inactive
5,COc1cc(S(=O)(=O)O)c(C)cc1N=Nc1c(O)ccc2cc(S(=O)(=O)O)ccc12,inactive
6,CCOC(=O)C(C)(C)Oc1ccc(Cl)cc1,inactive
7,CN1CCN(Cc2cc(-c3ccc4[nH]c(=O)oc4c3)co2)[C@@H](c2ccc(F)cc2)C1,inactive
8,FC(F)(F)C(F)(F)C(F)(F)C(F)(F)C(F)(F)C(F)(F)CCI,inactive
9,CNC(=O)[C@H]1O[C@@H](n2cnc3c(NCc4cc(Cl)ccc4OCc4cc(C)no4)ncnc32)[C@H](O)[C@@H]1N,inactive
10,CCCCc1ccc2c(n1)[C@@H](c1ccc(OC)cc1C[C@H](C)C(=O)O)[C@H](C(=O)O)[C@H]2c1ccc2c(c1)OCO2,inactive
11,O=C(O)CCCCC(=O)O,inactive
12,CCCCCCCCCCCC(=O)OC,inactive
13,Cc1ccc(Cl)cc1,inactive
14,CC(CO)OC(C)CO (centres undefined) (tested in a mixture with another compound),inactive
15,COCCOCCOC,inactive
16,CC(=O)OCCOCCOCCOC(C)=O,inactive
17,COc1cc(-c2nc(NC(=O)c3cc4cc(C)cc(C)c4n3CC(=O)O)sc2CCC2CCCCC2)c(OC)cc1Cl,inactive
18,O=C(O)Cc1ccccc1Nc1c(Cl)cccc1Cl,inactive
19,Cc1ccccc1Cl,inactive
20,Cc1nc(C)nc(N2C[C@@H](C)N(c3ccnc([C@@H](C)O)n3)[C@@H](C)C2)n1,inactive
21,NS(=O)(=O)c1cc2c(cc1Cl)NCNS2(=O)=O,inactive
22,NC(=O)Cn1c(=O)cc(CCN2CCN(c3nccc4sccc34)CC2)c2ccc(F)cc21,inactive
23,Cc1cc(=O)[nH]c(=S)[nH]1,inactive
24,CCCCN(CCCC)CCCC,inactive
25,Cc1nc(-c2ccc3c(c2)CCN(CCC2CCC(NC(=O)/C=C/c4ccc(F)cc4)CC2)CC3)no1 (centres undefined),inactive
26,COc1cc(/C=C/C(=O)CC(=O)/C=C/c2ccc(O)c(OC)c2)ccc1O,inactive
27,O=c1[nH]cc(F)c(=O)[nH]1,inactive
28,CN[C@H]1CC[C@@H](c2ccc(Cl)c(Cl)c2)c2ccc(S(N)(=O)=O)cc21,inactive
29,Nc1nc(N)c2nc(CNc3ccc(C(=O)N[C@@H](CCC(=O)O)C(=O)O)cc3)cnc2n1,inactive
